Test results reported in PubChem BioAssay AID1508607 (The Scripps Research Institute Molecular Screening Center, 2020).
Among all 2,300 compounds or so, about 20 (0.9%) were called active.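 Rule for the calls: active = mean percent activation across replicates above the counterscreen hit cutoff of 9.17%; inactive = the rest.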 Shown is part of a subset that was picked to be rich in actives.

target: Glucose-dependent insulinotropic receptor (Homo sapiens) (UniProt Q8TDV5); assay: off-target GPR119 activation – cell-based, PathHunter beta-arrestin, luminescence, set 2, counter-screen for GPR151 activator project, confirmation (AID 1508607); details: GPR119 PathHunter beta-arrestin cells, 90 min, at 11.2 µM, hits give high values;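 note: 0% = median of sample wells and 100% = wells given EA reagent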
Sequence (Q8TDV5 whole entry, looked up): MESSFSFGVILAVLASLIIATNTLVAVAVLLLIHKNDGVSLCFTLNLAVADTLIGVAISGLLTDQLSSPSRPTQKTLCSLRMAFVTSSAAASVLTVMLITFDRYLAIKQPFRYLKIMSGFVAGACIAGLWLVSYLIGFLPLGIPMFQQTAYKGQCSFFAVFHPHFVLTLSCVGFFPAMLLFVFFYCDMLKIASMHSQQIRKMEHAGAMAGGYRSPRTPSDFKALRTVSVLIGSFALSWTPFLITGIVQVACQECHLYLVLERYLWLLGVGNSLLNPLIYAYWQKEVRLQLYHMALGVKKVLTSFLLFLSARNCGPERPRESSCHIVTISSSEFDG

Row | Compound | activation
1 | CC1CC(C)CN(C(=O)Cn2cc(C=O)c3ccccc32)C1 (stereo unspecified) | 0.05% (inactive)
2 | CCOc1ccccc1NC(=S)N(CCOC)C(C)c1ccccn1 (stereo unspecified) | -1.68% (inactive)
3 | O=C(CN1C(=O)C(c2ccccc2)=NC12CCCC2)Nc1ccccc1 | -0.92% (inactive)
4 | N#CCCN1CCN(c2ccc(F)cc2[N+](=O)[O-])CC1 | 3.88% (inactive)
5 | CSc1nc2sccn2c(=O)c1C(=O)NCc1ccccc1Oc1ccccc1 | -1.15% (inactive)
6 | COc1ccc(C2C(C(=O)OCCc3ccccc3)=C(C)NC3=C2C(=O)CCC3)cc1O (stereo unspecified) | 3.23% (inactive)
7 | COc1ccc(C(=O)NCC2(c3ccccc3)CCCC2)cc1[N+](=O)[O-] | -1.92% (inactive)
8 | Cc1ccc2c(c1)NC(C)(C)c1sn(-c3ccc(C(C)C)cc3)c(=S)c1-2 | 1.46% (inactive)
9 | CCCCCCCCCCCCCC/C(C(=O)O)=C(\C)C(=O)O | -2.17% (inactive)
10 | CC(=O)c1c(C)[nH]c(C(=O)N2CCN(c3ncccn3)CC2)c1C | -3.09% (inactive)
11 | COc1ccc(O)c(C2=Nc3ccccc3N=C(c3ccc([N+](=O)[O-])cc3)C2)c1 | -1.11% (inactive)
12 | CCc1ccc(NC(=O)Cn2nnc(C(=O)OC)c2C(=O)OC)cc1 | -0.08% (inactive)
13 | CCn1c(=O)c2cc(C(=O)Nc3ccsc3C(=O)OC)sc2c2ccccc21 | -1.75% (inactive)
14 | Cc1ccc(OC(C)c2nc(-c3ccc(OCC(N)=O)cc3)no2)cc1C (stereo unspecified) | 8.62% (inactive)
15 | N#C/C(=C/c1cc(Cl)ccc1Cl)c1nc2ccccc2c(=O)[nH]1 | -3.12% (inactive)
16 | COc1ccc(OC)c(-n2c(O)c(/C=C3\C=CC=N3)c(=O)[nH]c2=O)c1 | 1.81% (inactive)
17 | CCC(=O)N1CCc2cc(S(=O)(=O)NCCN(CC)c3ccccc3)ccc21 | -1.16% (inactive)
18 | O=C(CNc1ccccc1)N/N=C/c1cccc(Oc2ccccc2)c1 | -3.18% (inactive)
19 | COCCCNC(=O)/C(=C\c1ccco1)NC(=O)c1ccc(C)cc1 | -2.09% (inactive)
20 | COC(=O)C1=C(N)Oc2c(oc(CO)cc2=O)C1c1c(Cl)cccc1Cl (stereo unspecified) | 0.48% (inactive)
21 | O=C(c1ccccc1)N1N=C(c2ccccc2)CC1(O)C(F)(F)C(F)(F)F (stereo unspecified) | 4.17% (inactive)
22 | Cc1cc2oc3c(c(=O)c2cc1C)C(c1ccc(O)cc1)N(CCCN1CCOCC1)C3=O (stereo unspecified) | 2.08% (inactive)
23 | C=CCNC(=O)c1cccc(NS(=O)(=O)c2ccc(Cl)cc2)c1 | 4.37% (inactive)

Row | Compound | activation
24 | CCC(CC)C(=O)Nc1nnc(SCC(=O)Nc2cc(C(F)(F)F)ccc2Cl)s1 | 1.93% (inactive)
25 | CCC(C)NC(=O)c1cc(=O)[nH]c2ccc(Br)cc12 (stereo unspecified) | 47.8% (active)
26 | CCC(C)NC(=O)c1ccc(-n2c(=S)[nH]c3ccccc3c2=O)cc1 (stereo unspecified) | 0% (inactive)
27 | Cc1c(NC(=O)c2cc(F)cc(F)c2)c(=O)n(-c2ccccc2)n1C | -3.89% (inactive)
28 | O=C(Nc1cc(C(F)(F)F)ccc1Cl)c1ccc(C(=O)C(=O)c2ccccc2)cc1 | 6.45% (inactive)
29 | CCC(C)NC(=O)c1cc2c(=O)oc3ccccc3c2s1 (stereo unspecified) | 4.04% (inactive)
30 | COc1ccc(N(C(=O)C(C)Oc2ccccc2)C2C=CS(=O)(=O)C2)c(OC)c1 (stereo unspecified) | -0.94% (inactive)
31 | CCN(CC)c1ccc2cc(-c3nnc(NCc4ccc(F)cc4)s3)c(=O)oc2c1 | 0.77% (inactive)
32 | COc1ccc(S(=O)(=O)CCC(=O)N2CCc3ccccc32)cc1 | 1.93% (inactive)
33 | CCc1c(C(=O)N2CCN(c3cccc(Cl)c3)CC2)[nH]c(C)c1C(C)=O | 20.1% (active)
34 | COc1ccc(NC(=O)N2CCC(CN3CCc4ccccc4C3)CC2)cc1 | -2.3% (inactive)
35 | COc1ccc(C(=O)N/N=C/c2ccc(O)cc2O)cc1OC | 1.94% (inactive)
36 | Clc1nc(NCc2ccccc2)c2ncn(-c3ccccc3)c2n1 | -3.84% (inactive)
37 | Cc1ccc(C)c(N2CCN(C(=O)c3ccc(S(=O)(=O)c4ccc(Br)cc4)c([N+](=O)[O-])c3)CC2)c1 | 4.42% (inactive)
38 | Cc1ccc(NC(=O)CN(C)S(=O)(=O)c2ccc(Br)cc2)cc1Cl | 4.66% (inactive)
39 | CC(=O)c1c(C)oc2c1c1c(c3ccccc32)OCN(C2CCCC2)C1 | 2.76% (inactive)
40 | CCSc1nnc(CSc2ncccn2)n1-c1ccccc1 | -3.02% (inactive)
41 | CCC(C(=O)N1CCOCC1)n1c2ccccc2c2cn[nH]c(=O)c21 (stereo unspecified) | -3.25% (inactive)
42 | Cn1ccnc1C(=O)C1CCCN(C(=O)CCc2nnc(-c3ccccc3)o2)C1 (stereo unspecified) | 2.54% (inactive)
43 | O=C(Cn1c(=O)oc2ccccc21)Nc1cccc(C(F)(F)F)c1 | 3.85% (inactive)
44 | COc1ccc(-n2ncc3c(Nc4ccc(C(C)C)cc4)ncnc32)cc1 | 9.19% (active)
45 | CN(C)c1ncc(/C=C2/C(=O)NC(=S)N(c3ccccc3F)C2=O)cn1 | 0.14% (inactive)
46 | Cc1ccn2c(-c3csc(Nc4ccccc4)n3)c(C)nc2c1 | -1.87% (inactive)

Row | Compound | activation
47 | Cc1n[nH]c(C)c1S(=O)(=O)NCc1ccc(F)cc1 | -0.09% (inactive)
48 | O=C(O)c1c(CNC2CCCc3ccccc32)c2ccccc2n1Cc1ccccc1 (stereo unspecified) | -2.12% (inactive)
49 | Cc1cccc(N2CCN(C(=O)c3ccc(S(=O)(=O)c4ccc(F)cc4)c([N+](=O)[O-])c3)C(C)C2)c1 (stereo unspecified) | 14.7% (active)
50 | CCc1nnc(NC(=O)CSc2nc3cccnc3n2Cc2ccccc2)s1 | 0.71% (inactive)
51 | O=C(O/C(=C/c1nc2ccccc2n1Cc1cccc2ccccc12)c1ccc(Cl)cc1)c1ccc(Cl)cc1 | -1.84% (inactive)
52 | Nc1ncc(Br)cc1S(=O)(=O)Nc1cc(F)ccc1F | -0.83% (inactive)
53 | COc1ccc(CCn2c(-c3ccc(Cl)cc3)csc2=Nc2ccc(F)cc2)cc1OC | 0.18% (inactive)
54 | CC1CC(C)(C)NC(=S)N1CC(=O)N1CCN(Cc2ccc3c(c2)OCO3)CC1 (stereo unspecified) | -1.14% (inactive)
55 | COc1ccc2nc(N3CCCC(C(=O)NCCCOC(C)C)C3)sc2c1 (stereo unspecified) | 0.71% (inactive)
56 | O=C1CCCN1CCCNc1nc(-c2cccc(Cl)c2)c2c(n1)-c1ccccc1OC2 | -1.27% (inactive)
57 | Cc1ccc2c(c1)c(=O)c1ccccc1n2CC(=O)Nc1cccc(Cl)c1C | -2.08% (inactive)
58 | CCC1CN(CCNC(=O)c2ccc(C(C)=O)s2)Cc2cc(OC)ccc2O1 (stereo unspecified) | 2.67% (inactive)
59 | CCCCOc1ccc(C(=O)Nc2c3c(nn2-c2cccc(Cl)c2)CSC3)cc1 | 5.97% (inactive)
60 | COC(=O)C1=C(N)n2c(s/c(=C\c3ccc(Cl)cc3)c2=O)=C(C(=O)OC)C1c1ccc(Cl)cc1 (stereo unspecified) | -5.44% (inactive)
61 | CC(C)(C)NC(=S)Nc1cccc(F)c1 | 6.02% (inactive)
62 | Cc1cccc2c(N3CCCC3)nc(CNS(=O)(=O)c3ccc4c(c3)OCCO4)nc12 | -0.61% (inactive)
63 | COc1cc(/C=C2/C(=N)N3OC(C)=CC3=NC2=O)ccc1OCCOc1ccc(C)cc1 | 2.89% (inactive)
64 | CCc1nnc2c3c4c(sc3nc(CC)n12)CCCC4 | -1.48% (inactive)
65 | Nc1ccc(C(=O)NCC2COc3ccccc3O2)cc1[N+](=O)[O-] (stereo unspecified) | 6.14% (inactive)
66 | O=C(Nc1cc(Cl)ccc1Cl)c1ccccc1O | -0.02% (inactive)
67 | Cc1ccccc1-n1cc(-c2ccccc2)[nH]c1=S | -4.28% (inactive)
68 | CC1CCN(Cc2nnnn2CC(=O)NCC2CCCO2)CC1 (stereo unspecified) | 4.51% (inactive)
69 | c1ccc(Oc2nc(NC3CC3)c3ncn(-c4ccsc4)c3n2)cc1 | 10.5% (active)

Row | Compound | activation
70 | Cc1cc(Nc2ccc(N3CCOCC3)cc2)nc(Nc2ccc(-n3ccnc3)cc2)n1 | 3.07% (inactive)
71 | CCOC(=O)c1cnc2c(OC)cccc2c1N1CCN(CC)CC1 | -1.9% (inactive)
72 | CCOc1ccccc1CNCc1c(C(=O)O)c(C)n(Cc2cccc(Cl)c2)c1C | -3.17% (inactive)
73 | COCC1CCN(c2nc3nonc3nc2NC2CCCC2)CC1 | 2.9% (inactive)
74 | COc1cc(NC(=O)c2onc(C)c2Cl)cc(OC)c1OC | -1.44% (inactive)
75 | COc1cc(C2CC(=O)N3CN(C4CCCCC4)CSC3=C2C#N)cc(OC)c1OC (stereo unspecified) | -2.01% (inactive)
76 | CCc1c(C)sc(NC(NC(=O)C(C)C)(C(F)(F)F)C(F)(F)F)c1C#N | -0.12% (inactive)
77 | CN1CCN(c2cc(-c3cn[nH]c3)ccc2NC(=O)Cc2cccc(Cl)c2)CC1 | 11.6% (active)
78 | O=C(/C=C/c1ccccn1)NCCN1Cc2ccccc2OC(c2ccccc2)C1 (stereo unspecified) | 1.44% (inactive)
79 | COC(=O)c1c(OCC2CCCCO2)cc(=O)n2c1CCN(Cc1ccsc1)CC2 (stereo unspecified) | 0.67% (inactive)
80 | CC1(C(=O)NCC2Cc3cccc(-c4ncccn4)c3O2)CC1 (stereo unspecified) | 1.78% (inactive)
81 | CC(C)c1onc(C(=O)NC2CCCCC2)c1[N+](=O)[O-] | -2.5% (inactive)
82 | CCOC(=O)c1nnn(CC(=O)Nc2cccc(C)c2)c1C(=O)OCC | 1.6% (inactive)
83 | Cc1ccc(S(=O)(=O)N2CCCC2CNC(=O)C(=O)NC2CCCC2)cc1 (stereo unspecified) | -1.44% (inactive)
84 | C=CCN1C(=O)/C(=C2\SC(N3CCCCC3)=NC2=O)c2cc(Br)ccc21 | 2.45% (inactive)
85 | C(=N\Nc1nnnn1-c1cccc2ccccc12)/c1ccc2c(c1)OCO2 | 3.7% (inactive)
86 | C/C(=N/NC(=O)CNC(=O)c1ccccc1F)c1cccc([N+](=O)[O-])c1 | -2.45% (inactive)
87 | Cc1cc(OCC(=O)Nc2sc(C)c(C)c2C(N)=O)ccc1Br | 3.41% (inactive)
88 | C=CCOC(=O)c1[nH]c2c(c1C)C(=O)C(C(=O)OC)C(C)C2 (stereo unspecified) | 2.72% (inactive)
89 | O=[N+]([O-])c1c(Cl)cc(O)c2c1C1C=CCC1C(c1ccc(Cl)cc1Cl)N2 (stereo unspecified) | 5.29% (inactive)
90 | COc1ccc(-c2nc3c(=O)n(C)c4ccccc4c3o2)cc1 | -4% (inactive)
91 | CCOC(=O)N1CCN(C(=S)Nc2ccc(C)cc2)CC1 | 2.12% (inactive)
